HT1080-NT tox – qHTS for induction of synthetic lethality in tumor cells producing 2HG: qHTS for the HT-1080-NT fibrosarcoma cell line; HT-1080-NT fibrosarcoma viability, CellTiter-Glo ATP luminescence, 48 h; Potency, µM (titrated, usually from 46.1 µM), for the others: at the top dose activity, negative = less viability, hits mostly cytotoxic; 360,000 tested, 1.6% active;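 also: NT is the 2HG producing partner of a matched IDH1 knockdown line; 0% = DMSO-treated cells and -100% = media-only wells without cells; nearly all actives have a fitted effect of over 55% in size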
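HT-1080-NT; 750 cells/well; 5% FBS RPMI; 48 h compound, 37 degrees C; CellTiter-Glo luminescence; curve fitting and curve-class assignment.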
DT40 TDP1 no CPT – qHTS for Inhibitors of human tyrosyl-DNA phosphodiesterase 1 (TDP1): qHTS in cells in absence of CPT; DT40 Tdp1-/- hTDP1 cells, no CPT, ATP luminescence, 48 h; Potency, µM (highest dose often 46.2 µM), for the others: top-dose activity change, negative = growth inhibition, hits mostly inhibitors; 420,000 tested, 15% active; AID 686978, 2013; also: nearly all actives have a fitted effect of over 55% in size
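Cells were dispensed at 400 per well, compounds added by pin tool, plates incubated ≥48 hr at 37 °C, then CellTiter-Glo added for 30 min at room temperature before luminescence reading. Line: DT40 Tdp1-/- complemented with hTDP1; camptothecin omitted.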
TDP1 cell CPT – qHTS for Inhibitors of human tyrosyl-DNA phosphodiesterase 1 (TDP1): qHTS in cells in presence of CPT; chicken DT40 Tdp1-/-;hTDP1 cells + 20 nM CPT, ATP luminescence, 48 h; Potency, µM (titrated, usually from 46.2 µM), for inactives: at the highest dose activity change, negative = growth inhibition, actives largely listed as inhibitors; AID 686979, 2013; 420,000 tested, 12% active; also: nearly all actives have a fitted effect of over 55% in size
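Chicken DT40 Tdp1-/- cells stably complemented with human TDP1 were seeded at 400 cells/well in medium containing 20 nM camptothecin, exposed to pin-transferred compounds, and grown at 37 °C for at least 48 hr. Viability was read as ATP luminescence.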
KB-3-1 tox – qHTS assay for MDR1-selective chemotherapeutics: Primary screen using the parental adenocarcinoma cell KB-3-1. KB-3-1 viability, CellTiter-Glo ATP luminescence, 72 h. Potency, µM (series often up to 46.1 µM), most hits filed as cytotoxic. 400,000 tested, 1.4% active. AID 1347075, 2019; also: nearly all actives have a fitted effect of over 60% in size
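72 h, 37 °C compound treatment of KB-3-1 parental cells; CellTiter-Glo added, 10 min, luminescence read. Data corrected against DMSO-only plates and normalized before curve fitting.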
KB-V1 cytotox – qHTS assay for MDR1-selective chemotherapeutics: Primary screen using the drug-selected MDR subline cells KB-V1. KB-V1 MDR cells viability, CellTiter-Glo, 72 h. 400,000 tested, 3.4% active. AID 1347076, 2019. Potency, µM (highest dose often 46.1 µM), most hits filed as cytotoxic; also: nearly all actives have a fitted effect of over 60% in size
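Cells of the MDR subline KB-V1 are plated, dosed with compound at multiple concentrations, and incubated 72 h at 37 degrees C; CellTiter-Glo is then added and luminescence read after 10 min.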
HT1080 IDH1KD tx – qHTS for induction of synthetic lethality in tumor cells producing 2HG: qHTS for the HT-1080-IDH1KD cell line | 360,000 tested, 2% active | HT-1080 IDH1 knockdown viability, ATP luminescence, 48 h | AID 686971, 2013 | Potency, µM (titrated, usually from 46.1 µM), for inactives: at the highest dose activity, negative = toxicity, usual class: cytotoxic;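 also: 0% = DMSO wells and -100% = cell-free medium wells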
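In this qHTS, HT-1080 cells depleted of IDH1 are exposed for 48 h at 37 °C to compound titrations. Toxicity is scored from CellTiter-Glo luminescence, with DMSO as full viability and medium alone as none.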
* hit, by the source's call; i = inactive; ? = inconclusive; . = no result given; ! = a repeat was not active; [ ] = dose if it differs, or a comment. In the library only some 19% were active in any assay of this set; here they are far more common. Calls follow the shape of the dose curve; as a rule, active = well fitted curve in the direction sought with a large enough effect; inconclusive = small, poorly fitted or top-dose-only effect, or another doubt; inactive = no such curve, though single readings can be large; an effect the other way counts as inactive or inconclusive. Unless noted, % is scaled to controls: 0 for no effect and ±100 for the full control effect; potency is read from the fitted curve at half-maximal effect.

SMILES	HT1080-NT tox	DT40 TDP1 no CPT	TDP1 cell CPT	KB-3-1 tox	KB-V1 cytotox	HT1080 IDH1KD tx
Cc1ccc(-c2nn(CC(=O)NC3CCCC3)c3c2cnc2ccc(F)cc23)cc1C	.	12µM*	?	i	i	.
Cc1ccc(C2c3[nH]c4ccccc4c3CCN2C(=O)c2ccc(N(C)C)cc2)cc1 (configuration not stated)	.	21µM*	21µM*	.	.	.
O=C(c1ccc2c(c1)N(Cc1ccccc1F)C(=O)c1ccccc1S2)N1CCOCC1	-5%	-8%	-1%	i	?	8%
Cc1cc(NC(=O)OC(C)(C)C)c(-n2nnnc2C(C(=O)c2ccc3c(c2)OCO3)N2CCN(c3ccccn3)CC2)cc1C (configuration not stated)	-2%	16µM*	23µM*	i	?	0%
Cc1ccc(S(=O)(=O)N2CCN(c3nc(-c4ccc(C)s4)nc4ccccc34)CC2)cc1	1%	?	-30%	.	.	16%
CC(Nc1nc(N2CCNCC2)nc2ccccc12)c1ccccc1 (configuration not stated)	?	5.2µM*	4.1µM*	i	i	15µM*
O=C(C(=S)N1CCOCC1)c1c[nH]c2ccccc12	4%	-4%	9%	i	i	0%
CC1(C)CN=c2s/c(=C\c3ccc(Cl)cc3)c(=O)n2C1	?	18µM*	12µM*	i	?	?
CN(C(=O)c1cccc(NC(=O)Cc2ccc(NC(=O)C3CCCN(C(=O)C4CCCC4)C3)cc2)c1)C1CCCCC1 (configuration not stated)	1%	16µM*	?	i	i	2%
Cc1nnsc1-c1onc(C)c1C(=O)Nc1cc(Cl)cc(Cl)c1	?	-101%	?	i	16µM*	?
O=S(=O)(NCCc1nnc2ccc(SCc3ccc(C(F)(F)F)cc3)nn12)c1ccccc1	.	?	15µM*	i	i	.
CCC(=O)Nc1nonc1-c1nc2ccccc2n1CC(C)C	6%	23µM*	23µM*	i	i	5%
O=C(O)CCSCCCN1C(=O)c2cccc3cccc(c23)C1=O	-2%	-6%	-7%	i	i	2%
CCCN1CNc2c(c(=O)[nH]c(=S)n2CCc2ccccc2OC)C1	7%	?	?	.	.	0%
COc1ccc(-c2cnc3c(NC(C)=O)cc(-c4cc(F)ccc4OC)cn23)cc1OC	?	5.8µM*	5.2µM*	?	?	?
COc1ccc(S(=O)(=O)N(C)C[C@H]2OCc3cnnn3CCCC(=O)N([C@@H](C)CO)C[C@H]2C)cc1	-7%	-27%	1%	i	i	-6%
O=C(/C=C/C=C/c1ccccc1)c1ccco1	-27%	18µM*	?	i	i	-29%
CCn1cc(C(=O)NCCc2ccccc2)c(=O)c2cc(F)c(N3CCN(C)CC3)cc21	?	?	?	?	i	?
COc1cc(C(=O)N/N=C/c2ccsc2C)cc(OC)c1OC	0.92µM*	0.65µM*	1.2µM*	0.65µM*	0.58µM*	0.58µM*
CCCCNC(=O)c1cc2c(=O)n3cccc(C)c3nc2n(CCN2CCOCC2)c1=N	6%	?	?	i	10µM*	16%
CCCN(CC(=O)Nc1ccc(F)c(F)c1F)CC(=O)Nc1c(Cl)cccc1Cl	3%	4.1µM*	10µM*	i	18µM*	3%
COc1cc(OC)c2c(c1)OC(c1ccccc1)CC2=O (configuration not stated)	.	?	4%	.	.	.
Cc1ccc2c(c1)sc[n+]2Cc1ccccc1	?	13µM*	13µM*	i	i	?
O=C(NCCn1cc(SCc2cccc(F)c2)c2ccccc21)c1cccc(C(F)(F)F)c1	.	16µM*	?	i	21µM*	.
CCc1nc2cc(C(=O)N3CCC[C@H]3CO)cc(NC(=O)c3ccccc3OC)c2n1C	.	-7%	11%[9.04 µM]	.	.	.
SMILES	HT1080-NT tox	DT40 TDP1 no CPT	TDP1 cell CPT	KB-3-1 tox	KB-V1 cytotox	HT1080 IDH1KD tx
O=C1c2ccccc2C(=O)N1S(=O)(=O)c1ccccc1	18%	19%	-17%	i	?	14%
COc1ccc(CC2(CO)CCN(Cc3cnc(-c4ccccc4C)nc3)CC2)cc1	2%	13µM*	?	?	?	-13%
CCOC(=O)C(Cc1ccccc1)NC(=O)CCc1c(C)nc2ncnn2c1C (configuration not stated)	-1%	-16%	?	i	i	-3%
COC(=O)CSC1=NS(=O)(=O)c2ccccc21	-1%	2.3µM*	1.5µM*	i	i	?
CC(C)c1ccc(S(=O)(=O)c2nnn3c2nc(N2CCN(C)CC2)c2sccc23)cc1	.	?	16µM*	i	i	.
COc1cccc(/C=C/c2ccc3cccc(O)c3n2)c1	-24%	7.3µM*	?	?	?	?
Cc1ccc(Nc2nnc(SCC(=O)Nc3cccc(S(=O)(=O)N4CCCCC4)c3)s2)cc1	-6%	18µM*	?	i	i	-20%
Cc1nc(-c2ccc(OCC(C)C)c(C#N)c2)sc1C(=O)O	.	-25%	-16%	.	.	.
Cc1cc([N+](=O)[O-])nn1CC(=O)c1ccccc1	-1%	0%	-5%	i	i	-15%
CC(C)C[C@@H](CN1CCCC1CN1C(=S)NC[C@@H]1Cc1ccccc1)N1C[C@H](Cc2ccccc2)N(CCc2ccccc2)C1=S (some centres not stated)	-2%	9.2µM*	?	i	i	-2%
COCCn1c(/C=C/c2ccccc2)nc2ccccc21	-33%	?	-22%	i	?	-38%
CC(C(=O)NC(C)(C)C)N(Cc1cccs1)C(=O)CCN1CCc2ccccc21 (configuration not stated)	-15%	?	23µM*	i	?	-21%
CC(C)C[C@@H](CN1CCC[C@H]1CN1C(=O)C(=O)NC[C@@H]1Cc1ccccc1)N1C[C@H](Cc2ccc(O)cc2)N(CCc2ccccc2)C(=O)C1=O	?	?	?	i	i	?
CCOc1ccc(CNC(=O)C2CCN(C(=O)N3CC(CC)Oc4ccccc43)CC2)cc1 (configuration not stated)	.	23µM*	15µM*	.	.	.
CCc1nn2c(=O)cc(COC(=O)Cc3ccccc3)nc2s1	.	1%	?	i	i	.
